In all, about 24,000 compounds went through this assay and about 50 (0.2%) were called active. About 9% were inconclusive and are not listed.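 How the source made its calls: active means inhibition above 50%; inconclusive means compound itself fluorescent, judged against control cell fluorescence; inactive means the rest.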 Only a selection was taken, and actives are over-represented in it overall.
Target: Integrin alpha-4 (Homo sapiens) (UniProt P13612)
Experiment: inhibitors of LDV-FITC binding to Mn2+-activated VLA-4, primary screen, Jurkat cells (AID 529);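 further: 0% = Mn2+ stimulated cells lacking compound and 100% = ligand binding without Mn2+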
Details: LDV-FITC binding with Mn2+, flow cytometry, stronger effect = higher value, 100% = Mn2+-driven binding gain fully reversed, screened at 10 µM (by protocol)

Sequence of Integrin alpha-4 (Homo sapiens) (P13612 whole entry, looked up): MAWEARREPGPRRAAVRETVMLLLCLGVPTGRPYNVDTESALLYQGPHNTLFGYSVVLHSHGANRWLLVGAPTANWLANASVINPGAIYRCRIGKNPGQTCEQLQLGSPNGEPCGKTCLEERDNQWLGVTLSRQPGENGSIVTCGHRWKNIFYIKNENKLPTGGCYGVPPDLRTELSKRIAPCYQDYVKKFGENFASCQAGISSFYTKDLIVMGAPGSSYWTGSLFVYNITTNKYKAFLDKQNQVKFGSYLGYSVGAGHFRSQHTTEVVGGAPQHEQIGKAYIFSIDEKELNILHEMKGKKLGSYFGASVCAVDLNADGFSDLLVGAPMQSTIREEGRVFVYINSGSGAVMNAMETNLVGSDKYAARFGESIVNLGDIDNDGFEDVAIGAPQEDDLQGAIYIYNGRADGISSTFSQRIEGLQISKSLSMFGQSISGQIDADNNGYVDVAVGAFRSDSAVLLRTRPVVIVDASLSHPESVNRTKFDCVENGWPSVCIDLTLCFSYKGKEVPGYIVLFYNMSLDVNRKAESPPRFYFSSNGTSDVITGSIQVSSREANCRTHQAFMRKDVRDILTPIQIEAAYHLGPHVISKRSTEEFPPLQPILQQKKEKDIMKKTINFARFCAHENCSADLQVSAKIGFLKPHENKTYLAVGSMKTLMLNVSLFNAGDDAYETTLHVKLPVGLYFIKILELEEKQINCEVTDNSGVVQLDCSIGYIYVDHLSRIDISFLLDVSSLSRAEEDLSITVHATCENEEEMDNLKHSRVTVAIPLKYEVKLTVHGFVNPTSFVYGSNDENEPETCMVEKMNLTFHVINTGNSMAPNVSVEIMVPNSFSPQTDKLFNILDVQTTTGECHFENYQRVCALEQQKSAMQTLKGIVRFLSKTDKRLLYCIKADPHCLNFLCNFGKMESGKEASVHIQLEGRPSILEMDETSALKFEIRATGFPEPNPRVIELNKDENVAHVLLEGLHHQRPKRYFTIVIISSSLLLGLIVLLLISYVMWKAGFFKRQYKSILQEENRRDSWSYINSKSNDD

inhibition, inactive:
Cc1cccc(CSc2nnc(Cn3c(=O)sc4ccccc43)n2C)c1 2%
O=S(=O)(NCc1ccccc1Cl)c1cnc[nH]1 -2%
O=C(NC1(C(F)(F)F)N=C2SCCN2C1=O)c1ccco1 (stereo not drawn) -21%
CCCC(=O)N1c2ccccc2NC2=C(C(=O)CCC2)C1c1ccc(F)cc1 (stereo not drawn) -5.3%
COCCn1c(=O)[nH]c2cc(C(=O)NCc3cccnc3)ccc2c1=O -22%
CCn1c(CSc2ncccn2)nnc1SCC(=O)N1c2ccccc2CC1C (stereo not drawn) 5.5%
CCCN1CCN(CCCNC(=O)CN2C(=O)COc3ccccc32)CC1 1%
O=C1c2ccncc2C(=O)N1C1CCCCC1 3%
N#CC1=C(N)Oc2cc(O)ccc2C1C1CCCCC1 (stereo not drawn) -8%
O=C(CCn1c(=O)oc2ccccc21)Nc1ccon1 -16%
CC(NC(=O)CN1CCN(Cc2ccc(Cl)cc2)C1=O)c1ccc2c(c1)OCCO2 (stereo not drawn) 4%
COc1ccc(OC)c(C2N(c3ccccn3)C(=O)C3CCCN32)c1 (stereo not drawn) -11%
CCOc1ccc(CNC(=O)C2CC(=O)N(C3CCCC3)C2)cc1OC (stereo not drawn) 28%
O=C(c1ccc2c(c1)N(Cc1ccc(F)cc1)C(=O)CS2)N1CCOCC1 -5%
NC(=O)C1(N2CCCCC2)CCN(C(=O)c2ccc(C#Cc3ccccc3)o2)CC1 3%
COc1cccc(N2C(=O)C3CCCN3C2c2ccc(F)cc2)c1 (stereo not drawn) -5%
CN(C(=O)C1CCOC1)c1nnc(-c2cccnc2)s1 (stereo not drawn) -8%
COc1ccc(NC(=O)CN2CCN(S(=O)(=O)c3ccc(F)cc3)CC2)cc1Cl 9%
COc1ccc(NC(=O)c2c(SC)nsc2SC)cc1 -23%
COc1ccc(CCNC(=O)CSc2nnc(CNC(=O)c3cccs3)o2)cc1OC 13%
O=C(CCCN1C(=O)C2C3C=CC(C3)C2C1=O)N1CCN(c2ccccc2)CC1 (stereo not drawn) 21%
COc1ccc(C2C(C(=O)Nc3ccccc3OC)=C(C)Nc3nnnn32)c(OC)c1 (stereo not drawn) 3%
CCc1nnc(NC(=O)CCC(=O)O)s1 -11%
CCOC(=O)c1oc2ccccc2c1NC(=O)c1cccs1 17%
O=C(NCc1ccc2c(c1)OCO2)c1cc2c(s1)CS(=O)(=O)C2 -4%
Cc1ccc2c(c1)N(CCCC(=O)NCc1cccnc1)C(=O)CO2 -5%
CCOC(=O)c1nnn(CC(=O)Nc2cccc(F)c2)c1C(=O)OCC 13.7%
Cc1ccc(-c2nc(CS(=O)CC(=O)NC3CCCC3)c(C)o2)cc1 (stereo not drawn) -15%
C=C1c2cc(CC)ccc2NC(=O)N1c1ccc(C)cc1 -2%
O=C(NCc1cccs1)c1ccc2c(c1)ncn2C1CCCC1 -10%
CCOC(=O)C1CCN(C(=O)CC2C(=O)N(Cc3ccccc3)C(C)c3nc4ccccc4n32)CC1 (stereo not drawn) 8%
CCCn1cc(SCC(N)=O)c2ccccc21 -4%
CCOC(=O)N1CCC(NC(=O)Cn2cc3c(n2)CCCCC3)CC1 -1%
Cc1nc(CNS(=O)(=O)c2cccnc2)cs1 -1%
Cc1c(C(=O)Nc2ccccc2Cl)oc2ccc(S(=O)(=O)N3CCC4(CC3)OCCO4)cc12 -8%
CN1C(=O)c2ccccc2C(C(=O)NCCCN2CCCC2)C1c1c[nH]c2ccccc12 (stereo not drawn) 17%
COc1ccccc1-n1cnc2cc(C(=O)NCC3CCCO3)ccc21 (stereo not drawn) -11%
Cc1cc(=O)n2nc(N3CCCC3C(=O)NCCCN3CC(C)CC(C)C3)sc2n1 (stereo not drawn) -1%
O=C(NC(=O)c1ccc(Cl)c(Cl)c1)OC1CCS(=O)(=O)C1 (stereo not drawn) -4%
Cc1cc(=O)n2nc(N3CCCC(C(=O)N4CCN(C)CC4)C3)sc2n1 (stereo not drawn) -12.3%
COc1ccc(Cl)cc1S(=O)(=O)N1CCN(CC(=O)C(C)(C)C)CC1 14%
CCOC(=O)N1CCC(NC(=O)c2cnn3ccccc23)CC1 2.5%
O=C(CN1C(=O)CSc2ncccc21)N1CCOCC1 -1%
CCCCOC(=O)Nc1nccs1 15.3%
CCOc1ccc(OCC)c(NC(=O)CN(C)S(=O)(=O)c2cccc3nsnc23)c1 5%
CC(C)OCCCNC(=O)CNC(=O)c1cccs1 10%
Cc1ccc(N2C(=O)c3oc4ccccc4c(=O)c3C2c2cccnc2)nc1 (stereo not drawn) -22%
CSC1=NCCN1C(=O)c1ccc(S(=O)(=O)N2CCOCC2)cc1 1%

From PubChem BioAssay AID529 (NMMLSC, 2006)
